Tested on: Vero E6 infected with SARS-CoV-2
Assay: inhibition of SARS-CoV-2 cytopathic effect; higher = more antiviral protection, active = above 15
Conditions: 48 h

Measured: inhibition of SARS-CoV-2 cytopathic effect

O=C(NNc1nc2cc(F)ccc2n2cccc12)c1cnccn1
inactive: 1 nM -2.31% | 8.33 nM 0.82% | 100 nM 0.63% | 833.33 nM 0.71% | 10000 nM -4.33%

Cc1sc(N)c(C(=O)c2cccc(C(F)(F)F)c2)c1C
inactive: 1 nM 1.09% | 8.33 nM -1.79% | 100 nM -3.31% | 833.33 nM -3.27% | 10000 nM -2.62%

CN[C@H]1C(=O)N[C@@H]2Cc3ccc(cc3)Oc3cc4cc(c3O[C@@H]3O[C@H](C(=O)O)[C@@H](O)[C@H](O)[C@H]3NC(=O)CCCCCCCCC(C)C)Oc3ccc(cc3Cl)[C@@H](O)[C@@H]3NC(=O)[C@H](NC(=O)[C@@H]4NC(=O)[C@@H](NC2=O)c2cc(cc(O)c2Cl)Oc2cc1ccc2O)c1ccc(O)c(c1)-c1c(O[C@H]2O[C@H](CO)[C@@H](O)[C@H](O)[C@@H]2O)cc(O)cc1[C@@H](C(=O)NCCCN(C)C)NC3=O [dalbavancin]
inactive: 1 nM -5.95% | 8.33 nM -0.74% | 100 nM -2.73% | 833.33 nM -0.14% | 10000 nM 1.46%

O=C(/C=C/c1ccc2ccc(C(F)(F)F)cc2n1)c1ccncc1
inactive: 1 nM 1.93% | 8.33 nM 0% | 100 nM -3.01% | 833.33 nM 0.28% | 10000 nM 5.19%

O=c1cccc2n1C[C@@H]1CNC[C@H]2C1 [cytisine]
inactive: 1 nM 1.86% | 8.33 nM 0.43% | 100 nM -2.65% | 833.33 nM -1.32% | 10000 nM -2.16%

Cc1c(N)nc([C@H](CC(N)=O)NC[C@H](N)C(N)=O)nc1C(=O)N[C@H](C(=O)N[C@H](C)[C@@H](O)[C@H](C)C(=O)N[C@H](C(=O)NCCc1nc(-c2nc(C(=O)NCCC[S+](C)C)cs2)cs1)[C@@H](C)O)[C@@H](OC1OC(CO)C(O)C(O)C1OC1OC(CO)C(O)C(OC(N)=O)C1O)c1cnc[nH]1 (stereo not given in full) [bleomycin]
inactive: 1 nM -3.91% | 8.33 nM -1.18% | 100 nM -1.47% | 833.33 nM -11.3% | 10000 nM -21.5%

N[C@H](C(=O)O)c1cc(O)no1 [ibotenic-acid]
inactive: 1 nM 2.28% | 8.33 nM 1.34% | 100 nM 0.56% | 833.33 nM -0.13% | 10000 nM -0.16%

O=C(N[C@H]1CN2CCC1CC2)c1cc2cccc(Cl)c2s1
inactive: 1 nM -0.49% | 8.33 nM -1.25% | 100 nM 2.35% | 833.33 nM -1.74% | 10000 nM -7.63%

CC(C)(CO)Cc1cc(C(C)(C)C)c(O)c(C(C)(C)C)c1
inactive: 1 nM -1.21% | 8.33 nM -2.15% | 100 nM 1.59% | 833.33 nM 4.34% | 10000 nM -0.79%

[Cl][Ru-]([Cl])([Cl])[Cl].[Na+].c1ccc2[nH]ncc2c1.c1ccc2[nH]ncc2c1
active: 10000 nM 18%
inactive: 1 nM 2.72% | 8.33 nM 0.03% | 100 nM 1.2% | 833.33 nM 5.02%

O=C(O)CNC(=O)c1ccccc1 [hippuric-acid]
inactive: 1 nM -0.58% | 8.33 nM 1.5% | 100 nM 3.97% | 833.33 nM 1.76% | 10000 nM 0.17%

CN[C@@H](C)C(=O)N[C@H](C(=O)N1CCC[C@H]1c1nc(C(=O)c2ccc(F)cc2)cs1)C1CCCCC1
inactive: 1 nM 1.96% | 8.33 nM 2.97% | 100 nM 0.97% | 833.33 nM -3.07% | 10000 nM -4.24%

Cc1cc([N+](=O)[O-])ccc1NS(=O)(=O)c1cc(Cl)ccc1Cl
inactive: 1 nM -3.81% | 8.33 nM -2.34% | 100 nM -0.48% | 833.33 nM 0.28% | 10000 nM 2.09%

CC(C)(C)C[C@@H]1N[C@@H](C(=O)N[C@H]2CC[C@H](O)CC2)[C@H](c2cccc(Cl)c2F)[C@]12C(=O)Nc1cc(Cl)ccc12
inactive: 1 nM -4.12% | 8.33 nM -2.43% | 100 nM -7.89% | 833.33 nM 2.65% | 10000 nM 2.37%

NC(=O)Nc1cc(-c2cccc(F)c2)sc1C(=O)N[C@H]1CCCNC1
inactive: 1 nM -2.18% | 8.33 nM 0.53% | 100 nM -2.2% | 833.33 nM -4.24% | 10000 nM -19.5%

O=C1c2c(O)cc(O)cc2O[C@H](c2cc(O)c(O)c(O)c2)[C@H]1O [dihydromyricetin]
inactive: 1 nM 2.39% | 8.33 nM 3.54% | 100 nM 1.66% | 833.33 nM 1.69% | 10000 nM -1.52%
